Source: PubChem BioAssay (Tox21)
Records with an inconclusive call do not appear. Activity calls are given as the source filed them. Unless noted, the call rests on the fitted dose curve; in most records, active means well fitted curve in the direction sought with a large enough effect in the repeat runs; inconclusive means weak or mixed curves; inactive means no such curve, though single readings can be large; an effect the other way counts as inactive or inconclusive.

Assays:
[1] = qHTS assay to identify small molecule antagonists of the thyroid receptor (TR) signaling pathway (AID 743065); further: nearly all actives have a fitted effect of over 55% in size; further: potency means the concentration at half of the fitted maximal effect
Method in brief: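 GH3.TRE-Luc rat pituitary cells (two TREs driving luciferase) were dosed with compound, then stimulated with 1 nM T3 (final) for 23.5 h at 37 C. ONE-Glo luminescence was the read-out, with CellTiter-Fluor fluorescence as the cytotoxicity counter-screen.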

[2] = test system: thyroid hormone receptor (rat, GH3 cells); test: qHTS assay to identify small molecule agonists of the thyroid receptor (TR) signaling pathway (AID 743066; calls by dose curve)
[3] = target: Estrogen receptor (Homo sapiens) (UniProt P03372); test: qHTS assay to identify small molecule agonists of the estrogen receptor alpha (ER-alpha) signaling pathway (AID 743075; calls by dose curve;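 further: HEK293 GripTite cells with ER-alpha and UAS-driven beta-lactamase reporter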)
[4] = qHTS assay to identify small molecule antagonists of the estrogen receptor alpha (ER-alpha) signaling pathway using the BG1 cell line (AID 743080; calls by dose curve;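 further: BG1 cells stimulated with 17beta-estradiol alongside compound; nearly all actives have a fitted effect of over 25% in size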; further: potency means the concentration at half of the fitted maximal effect)
Method in brief: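 After 5 days in phenol-red-free 10% charcoal-stripped FBS medium, BG1-Luc-4E2 cells were seeded, left 24 h at 37 C, co-treated with compounds and 17beta-estradiol for 21.5 h, then assayed for viability and luciferase.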

Aromatase (Homo sapiens) = Aromatase (Homo sapiens) (UniProt P11511); test: qHTS assay to identify aromatase inhibitors (AID 743083); further: nearly all actives have a fitted effect of over 55% in size
[5] = target: Aryl hydrocarbon receptor (Homo sapiens) (UniProt P35869); test: qHTS assay to identify small molecule that activate the aryl hydrocarbon receptor (AhR) signaling pathway (AID 743085); further: nearly all actives have a fitted effect of over 15% in size; further: potency means the concentration at half of the fitted maximal effect;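 on activation: HG2L7.5c1 human HepG2 liver cells with stably integrated DRE-driven firefly reporter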
Method in brief: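 Reporter assay in engineered HepG2 line HG2L7.5c1, whose plasmid carries twenty dioxin responsive elements upstream of firefly luciferase. Treatment lasted 24 h at 37C; ONE-Glo luminescence gauged induction.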

[6] = qHTS assay to identify small molecule phospholipidosis (PLD) inducers (AID 1259344; active means well fitted curve in the direction sought with a large enough effect; an effect the other way counts as inactive or inconclusive)
Method in brief: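 Quantitative HTS in HepG2: compound plus LipidTOX Red dye for 24 h, paraformaldehyde fixation with Hoechst 33342, widefield high-content imaging; amiodarone as positive and DMSO as negative control.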

[7] = target: Nuclear receptor subfamily 1 group I member 2 (Rattus norvegicus) (UniProt Q9R1A7); test: Rat pregnane X receptor (rPXR) activation by small molecules, qHTS assay (AID 1346983); settings: rPXR luciferase reporter cells, One-Glo luminescence, 24 h; max activation: stronger effect = higher value; further: nearly all actives have a fitted effect of over 20% in size
Method in brief: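 Cell-based rPXR activation assay: rPXR cells, 2,000 per well, rested 5hr at 37 C, then exposed to compounds in DMSO for 24 hr at 37 C. Luciferase activity read by One-Glo luminescence after 30 min at room temperature.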

[8] = target: Nuclear receptor subfamily 1 group I member 2 (Homo sapiens) (UniProt O75469); test: CYP3A4 induction through human pregnane X receptor (PXR) by small molecules, qHTS assay (AID 1346984); further: nearly all actives have a fitted effect of over 40% in size; further: potency means the concentration at half of the fitted maximal effect
Method in brief: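 Luminescence readout: luciferase signal after One-Glo (30 min, room temperature), following 3 h at 37C with 3uM final Luciferin-IPA P450 substrate. Cells were DPX-2 (HepG2, PXR/CYP3A4-luc co-transfected) dosed for 24 h.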

[9] = target: Nuclear receptor subfamily 1 group I member 2 (Homo sapiens) (UniProt O75469); test: Human pregnane X receptor (PXR) activation by small molecules, qHTS assay (AID 1346985); further: nearly all actives have a fitted effect of over 40% in size; further: potency means the concentration at half of the fitted maximal effect
Method in brief: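 DPX-2 cells (HepG2 co-transfected with a PXR response element and a CYP3A4-promoter luciferase construct) were seeded at 2,000 per well, rested 5 hr at 37C, then exposed to DMSO-dissolved compounds for 24 hr. Activation was read as luciferase luminescence.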

[10] = qHTS assay to identify small molecule antagonists of the estrogen receptor alpha (ER-alpha) signaling pathway - cell viability counter screen (AID 743074; calls by dose curve;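 further: HEK293 cells carrying ER-alpha-UAS-bla reporter stimulated with 17beta-estradiol; nearly all actives have a fitted effect of over 45% in size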)
[11] = qHTS assay to identify small molecule that activate the aryl hydrocarbon receptor (AhR) signaling pathway - cell viability counter screen (AID 743086);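 further: HepG2 liver cells carrying the AhR DRE luciferase reporter; nearly all actives have a fitted effect of over 45% in size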
Method in brief: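 HepG2-AhR-luc (HG2L7.5c1) cells, 4000/well, treated 24 h at 37 C with compound; viability measured as CellTiter-Fluor fluorescence after 30 min in the same wells as the luciferase read.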

[12] = target: Estrogen receptor (Homo sapiens) (UniProt P03372); test: qHTS assay to identify small molecule antagonists of the estrogen receptor alpha (ER-alpha) signaling pathway (AID 743069; active means well fitted curve in the direction sought with a large enough effect in the signal ratio in the repeat runs, not every such curve was filed as active; the % refers to the signal ratio)
Method in brief: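 Reporter cells (ER-alpha-bla, HEK293 background) are conditioned overnight in stripped-serum medium (2% charcoal-stripped FBS). Compound and 17beta-estradiol exposure runs 18 hr at 37C, 5% CO2.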

[13] = target: Estrogen receptor (Homo sapiens) (UniProt P03372); test: qHTS assay to identify small molecule agonists of the estrogen receptor alpha (ER-alpha) signaling pathway using the BG1 cell line (AID 743079); settings: BG1Luc4E2 cells, ERE-luciferase agonist, 22 h; activation: at 70.3 µM (top of the series); further: nearly all actives have a fitted effect of over 20% in size
[14] = qHTS assay to identify small molecule antagonists of the estrogen receptor alpha (ER-alpha) signaling pathway using the BG1 cell line - cell viability counter screen (AID 743081);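 further: compound given together with 17beta-estradiol as the ER stimulus; nearly all actives have a fitted effect of over 45% in size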
[15] = qHTS assay to identify aromatase inhibitors - cell viability counter screen (AID 743084);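 further: cells stimulated with testosterone during compound exposure; nearly all actives have a fitted effect of over 55% in size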
[16] = target: Peroxisome proliferator-activated receptor gamma (Homo sapiens) (UniProt P37231); test: qHTS assay to identify small molecule agonists of the peroxisome proliferator-activated receptor gamma (PPARg) signaling pathway (AID 743094; active means well fitted activation curve with a large enough effect in the signal ratio in the repeat runs, not every such curve was filed as active; the % refers to the signal ratio)
Method in brief: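 Beta-lactamase FRET fluorescence was the read-out after a 1 h room-temperature substrate step, following 17 h compound treatment at 37C of HEK293H cells expressing a UAS-driven bla reporter responsive to PPARg.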

[17] = qHTS assay to identify small molecule antagonists of the thyroid receptor (TR) signaling pathway - cell viability counter screen (AID 743064); further: nearly all actives have a fitted effect of over 50% in size
Method in brief: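 Same-well viability check: GH3.TRE-Luc cells stimulated with 1 nM T3 alongside test compound for 23.5 h, followed by CellTiter-Fluor fluorescence.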
On the % scale 0 is the no-effect control and ±100 the full control effect.

Chain of Estrogen receptor (Homo sapiens) (P03372 whole entry, looked up): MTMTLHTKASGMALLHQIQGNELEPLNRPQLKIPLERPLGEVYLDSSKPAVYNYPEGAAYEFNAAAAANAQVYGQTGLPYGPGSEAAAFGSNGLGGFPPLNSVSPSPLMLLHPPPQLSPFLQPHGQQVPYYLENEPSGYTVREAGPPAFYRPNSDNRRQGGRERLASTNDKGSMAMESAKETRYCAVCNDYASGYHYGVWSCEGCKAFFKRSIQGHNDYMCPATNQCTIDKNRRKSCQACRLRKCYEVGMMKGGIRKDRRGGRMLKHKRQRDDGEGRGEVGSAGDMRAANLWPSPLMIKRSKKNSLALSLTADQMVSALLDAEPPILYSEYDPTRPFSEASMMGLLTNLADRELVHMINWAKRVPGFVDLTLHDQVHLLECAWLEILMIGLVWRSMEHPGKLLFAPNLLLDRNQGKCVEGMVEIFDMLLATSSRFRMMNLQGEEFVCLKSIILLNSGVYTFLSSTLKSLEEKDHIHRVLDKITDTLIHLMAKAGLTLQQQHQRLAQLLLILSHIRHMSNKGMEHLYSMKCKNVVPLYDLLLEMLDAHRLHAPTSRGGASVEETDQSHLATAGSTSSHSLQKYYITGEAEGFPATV
Chain of Nuclear receptor subfamily 1 group I member 2 (Rattus norvegicus) (Q9R1A7 whole entry, looked up): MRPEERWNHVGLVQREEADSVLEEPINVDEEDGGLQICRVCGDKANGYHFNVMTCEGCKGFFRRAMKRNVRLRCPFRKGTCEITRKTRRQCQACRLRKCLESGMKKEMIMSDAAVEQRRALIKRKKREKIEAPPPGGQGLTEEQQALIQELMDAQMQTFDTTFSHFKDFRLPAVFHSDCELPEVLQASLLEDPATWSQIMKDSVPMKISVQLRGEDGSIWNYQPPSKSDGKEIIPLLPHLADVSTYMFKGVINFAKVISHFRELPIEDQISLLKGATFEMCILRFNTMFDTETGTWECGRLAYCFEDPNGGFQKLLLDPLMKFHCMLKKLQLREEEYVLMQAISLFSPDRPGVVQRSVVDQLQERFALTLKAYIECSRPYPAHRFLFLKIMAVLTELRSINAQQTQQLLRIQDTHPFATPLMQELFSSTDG
Chain of Aromatase (Homo sapiens) (P11511 whole entry, looked up): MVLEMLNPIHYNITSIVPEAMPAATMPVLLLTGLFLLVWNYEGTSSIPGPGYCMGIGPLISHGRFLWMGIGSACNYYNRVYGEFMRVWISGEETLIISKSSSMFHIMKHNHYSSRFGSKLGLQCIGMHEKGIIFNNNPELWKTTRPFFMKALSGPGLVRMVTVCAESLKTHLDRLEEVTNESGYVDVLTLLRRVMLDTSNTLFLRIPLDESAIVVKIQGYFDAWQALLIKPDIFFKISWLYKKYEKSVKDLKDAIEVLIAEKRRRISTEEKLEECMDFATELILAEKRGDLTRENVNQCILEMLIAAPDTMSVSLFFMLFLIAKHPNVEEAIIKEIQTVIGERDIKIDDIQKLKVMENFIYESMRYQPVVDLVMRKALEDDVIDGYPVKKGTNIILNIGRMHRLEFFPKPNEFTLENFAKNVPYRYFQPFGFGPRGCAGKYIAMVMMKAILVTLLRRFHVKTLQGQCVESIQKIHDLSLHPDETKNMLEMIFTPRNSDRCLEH
Chain of Peroxisome proliferator-activated receptor gamma (Homo sapiens) (P37231 whole entry, looked up): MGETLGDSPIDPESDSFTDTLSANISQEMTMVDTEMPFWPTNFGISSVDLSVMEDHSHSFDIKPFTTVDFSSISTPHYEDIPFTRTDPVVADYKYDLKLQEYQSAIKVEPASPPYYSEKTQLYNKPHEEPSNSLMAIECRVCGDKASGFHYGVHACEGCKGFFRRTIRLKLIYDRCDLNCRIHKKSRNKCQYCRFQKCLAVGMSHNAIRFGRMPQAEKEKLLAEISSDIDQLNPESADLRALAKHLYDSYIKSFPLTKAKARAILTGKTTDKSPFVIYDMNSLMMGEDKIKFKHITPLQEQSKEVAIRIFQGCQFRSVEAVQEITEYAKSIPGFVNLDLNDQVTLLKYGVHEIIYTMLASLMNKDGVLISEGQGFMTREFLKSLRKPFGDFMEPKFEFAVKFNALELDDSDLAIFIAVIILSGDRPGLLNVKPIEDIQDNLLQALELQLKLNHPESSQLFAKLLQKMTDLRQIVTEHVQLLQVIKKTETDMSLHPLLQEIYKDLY
Chain of Aryl hydrocarbon receptor (Homo sapiens) (P35869 whole entry, looked up): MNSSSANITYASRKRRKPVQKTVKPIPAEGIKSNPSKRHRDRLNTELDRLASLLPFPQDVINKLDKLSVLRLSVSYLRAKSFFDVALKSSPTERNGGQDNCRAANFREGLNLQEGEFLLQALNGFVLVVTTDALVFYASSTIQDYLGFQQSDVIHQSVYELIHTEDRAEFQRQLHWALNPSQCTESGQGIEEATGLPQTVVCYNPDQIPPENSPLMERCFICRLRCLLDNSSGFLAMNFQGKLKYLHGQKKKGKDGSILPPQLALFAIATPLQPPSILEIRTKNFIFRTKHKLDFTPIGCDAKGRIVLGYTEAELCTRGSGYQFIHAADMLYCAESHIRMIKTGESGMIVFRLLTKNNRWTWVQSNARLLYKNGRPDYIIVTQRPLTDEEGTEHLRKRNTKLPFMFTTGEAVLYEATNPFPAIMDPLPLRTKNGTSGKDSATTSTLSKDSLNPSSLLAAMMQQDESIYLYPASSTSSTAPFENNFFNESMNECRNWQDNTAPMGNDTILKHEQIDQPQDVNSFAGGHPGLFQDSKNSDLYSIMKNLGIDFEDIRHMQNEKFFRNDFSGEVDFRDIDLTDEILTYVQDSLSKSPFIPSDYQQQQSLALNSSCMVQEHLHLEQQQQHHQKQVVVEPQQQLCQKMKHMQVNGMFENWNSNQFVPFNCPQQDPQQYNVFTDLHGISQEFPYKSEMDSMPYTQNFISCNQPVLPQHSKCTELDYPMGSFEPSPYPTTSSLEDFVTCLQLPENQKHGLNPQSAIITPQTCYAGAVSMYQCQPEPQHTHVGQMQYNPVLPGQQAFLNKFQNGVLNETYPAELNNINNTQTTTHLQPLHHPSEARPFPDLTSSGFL

O=C(O)CN(CC(=O)O)CC1=CC2C(=CC1=O)Oc1cc(O)c(CN(CC(=O)O)CC(=O)O)cc1C21OC(=O)c2ccccc21 (centres undefined)
inactive: Potency [1] | Potency [2] | Potency [3] | Potency [4] | Potency (Aromatase (Homo sapiens)) | Potency [5] | Potency [6] | max activation [7] 0.33% | Potency [8] | Potency [9]

C=CCNC1=C2C[C@@H](C)C[C@H](OC)[C@H](O)[C@@H](C)/C=C(\C)[C@H](OC(N)=O)[C@@H](OC)/C=C\C=C(/C)C(=O)NC(=CC1=O)C2=O
active: Potency [1] 0.335 µM | Potency [4] 0.237 µM | Potency [9] 6.31 µM
inactive: Potency [2] | Potency [10] | Potency [3] | Potency (Aromatase (Homo sapiens)) | Potency [5] | Potency [11] | Potency [6] | max activation [7] -14.2% | Potency [8]

Nc1ncnc2c1ncn2CCOCP(=O)(O)O
inactive: Potency [1] | Potency [2] | Potency [12] | Potency [10] | Potency [3] | Potency [13] | Potency [4] | Potency [14] | Potency [15] | Potency [5] | Potency [11] | Potency [16] | Potency [6] | max activation [7] -0.588% | Potency [8] | Potency [9]

CCCCCCCCCCCC(=O)N(CCO)CCO
inactive: Potency [2] | Potency [10] | Potency [3] | Potency [13] | Potency [4] | Potency [14] | Potency (Aromatase (Homo sapiens)) | Potency [15] | Potency [5] | Potency [11] | Potency [16] | Potency [6] | max activation [7] -2.62% | Potency [8] | Potency [9]

CC1(C)S[C@@H]2[C@H](NC(=O)C(C(=O)O)c3ccsc3)C(=O)N2[C@H]1C(=O)O (some centres undefined)
inactive: Potency [12] | Potency [10] | Potency [3] | Potency [13] | Potency [4] | Potency [14] | Potency (Aromatase (Homo sapiens)) | Potency [15] | Potency [5] | Potency [11] | Potency [16] | Potency [6] | max activation [7] -6.29% | Potency [8] | Potency [9]

NC(=O)OC[C@@H]1[C@H](NC(=O)/C(=N\OCC(=O)O)c2csc(N)n2)C(=O)N1S(=O)(=O)O
inactive: Potency [1] | Potency [2] | Potency [10] | Potency [14] | Potency [11] | Potency [6] | max activation [7] -2.39% | Potency [8] | Potency [9]

CCCCCc1ccc(C)cc1O
inactive: Potency [2] | Potency [12] | Potency [10] | Potency [3] | Potency [13] | Potency [4] | Potency [14] | Potency [15] | Potency [11] | Potency [16] | Potency [6] | max activation [7] 4.82% | Potency [8] | Potency [9]
active: Potency [1] 26.6 µM

COc1ccccc1N1CCN(CCCC(=O)c2ccc(F)cc2)CC1
active: Potency [5] 10.6 µM | Potency [8] 6.31 µM
inactive: Potency [17] | Potency [1] | Potency [2] | Potency [10] | Potency (Aromatase (Homo sapiens)) | Potency [15] | Potency [11] | Potency [16] | Potency [6] | max activation [7] 8.11%
